Results taken from PubChem BioAssay (NCATS).
“And” between values parts separate entries of the source, which are not always exact repeats. Equal entries are not always repeated. Results filed as inconclusive are left out. The source made the active and inactive calls. Calls follow the shape of the dose curve; as a rule, active = well fitted inhibition curve with a large enough effect; inconclusive = small, poorly fitted or top-dose-only effect; inactive = no such curve, though single readings can be large or run the other way.

experiment: Primary qHTS for inhibitors of nuclear receptor binding SET domain protein 2 (NSD2) in an RCH-ACV wild type WT cells (2C) (AID 1645877); conditions: RCH-ACV (leukaemia line) NSD2 WT (2C) viability, CellTiter-Glo, 72 h; series mostly up to 44.9 µM; also: nearly all actives have a fitted effect of over 70% in size
Potency is read from the fitted curve at half-maximal effect.

SMILES	Potency
CCCCn1ccc(N2CCC(c3ccccc3)CC2)c(Cl)c1=O	18.3 µM (active)
COc1ccccc1NC(=O)Nc1ccc2ccccc2c1	2.9 µM (active)
C[C@@H]1COCCN1c1cc(C2(S(C)(=N)=O)CC2)nc(-c2ccnc3[nH]ccc23)n1 (stereo partly specified)	662 nM (active) and 2.31 µM (active)
CC1OC2OC3C(OCC(O)C3O)OC(=O)C34CCC(C)(C)CC3C3=CCC5C6(C)CC(O)C(OC7OC(CO)C(O)C(O)C7OC7OCC(OC(=O)CC(C)(O)CC(=O)OC1C(OC1OCC(O)C(O)C1O)C2O)C(O)C7O)C(C)(CO)C6CCC5(C)C3(C)CC4O (stereo unspecified)	3.17 µM (active)
Cc1ccc2c(Nc3ccc(Cl)cc3)nccc2c1Nc1ncccc1-c1ncnc2nc[nH]c12	20.6 µM (active)
O=C(NCc1ccc(Oc2ccccc2)cc1)c1nc(-c2cc(Br)c(O)c(Br)c2)no1	20.5 µM (active)
O=C(Nc1ccc(F)cc1)N1CCc2ccccc2C1c1ccc(C(F)(F)F)cc1 (stereo unspecified)	18.3 µM (active)
CC(C)(C)c1ccc(-c2nc3ccccc3[nH]2)cc1	6.32 µM (active)
C=C(C)C(=O)OC1[C@@H]2C(=C)C(=O)O[C@@H]2C[C@@H](C)[C@@H]2C=CC(=O)[C@@]12C (stereo partly specified)	10.1 µM (active)
COc1ccccc1-c1cc(Nc2cccc(CS(N)(=O)=O)c2)ncn1	2.9 µM (active)
CC1(C)CC23[C@@H]4CC(=O)[C@@H]2COC(=O)[C@@H]3CC[C@H]41	7.28 µM (active)
CCN1CCN(Cc2ccc(-c3cc4c(NC(C)c5ccccc5)ncnc4[nH]3)cc2)CC1 (stereo unspecified)	5.78 µM (active)
CN1CCN(C(=O)c2ccc(Nc3nccc(-c4cccs4)n3)cc2Cl)CC1	6.49 µM (active)
Cn1cnc(-c2nccc3c(=O)[nH]c(OCCCC(F)(F)F)nc23)c1	2.58 µM (active)
Cc1[nH]c(/C=C2\C(=O)Nc3ccc(F)cc32)c(C)c1C(=O)NC[C@H](O)CN1CCOCC1	6.49 µM (active) and 10.5 µM (active)
CCN(CCCOc1ccc2c(Nc3cc(CC(=O)Nc4cccc(F)c4)[nH]n3)ncnc2c1)CCOP(=O)(O)O	32.5 nM (active) and 37.2 nM (active)
O=C1c2c(O[C@@H]3O[C@H](CO)[C@@H](O)[C@H](O)[C@H]3O)cc(O)cc2OC1(O)Cc1ccc(O)cc1 (stereo partly specified)	4.47 µM (active)
CCCCn1c(-c2ccccc2)nc(-c2ccccc2)c1CN(Cc1ccc2c(c1)OCO2)Cc1ccc2c(c1)OCO2	18.3 µM (active)
CCC(C)n1cc(C)c2c(C(=O)NCc3c(C)cc(C)[nH]c3=O)cc(-c3ccc(N4CCNCC4)nc3)cc21 (stereo unspecified)	14.5 µM (active)
Cn1nccc1Nc1nccc(-c2ccn([C@H](CO)c3ccc(Cl)c(F)c3)c(=O)c2)n1	10.3 µM (active) and 8.33 µM (active)
CC1(C)CC[C@]2(C(=O)OC3OC(CO)C(O)C(O)C3O)CC[C@]3(C)C(=CCC4[C@@]5(C)CC[C@H](OC6OC(C(=O)O)C(O)C(O)C6O)C(CO)(CO)C5CC[C@]43C)[C@@H]2C1 (stereo partly specified)	0.435 µM (active)
Nc1ncnc2c1ncn2[C@@H]1O[C@H](CO)C[C@H]1O	5.78 µM (active)
O=[N+]([O-])c1ccc(-[n+]2nc(-c3ccccc3)nn2-c2ccc(I)cc2)cc1	inactive
O=C(NC(NC(=S)Nc1ccc(F)c([N+](=O)[O-])c1)C(Cl)(Cl)Cl)C(c1ccccc1)c1ccccc1 (stereo unspecified)	20.6 µM (active)
CC(=O)N1c2ccc(-c3ccc(C(=O)O)cc3)cc2C(Nc2ccc(Cl)cc2)CC1C (stereo unspecified)	0.0205 µM (active)
C=C1/C(=C/C=C2\CCC[C@]3(C)[C@@H]([C@H](C)/C=C/C(=O)C4CC4)CC[C@@H]23)C[C@@H](O)C[C@@H]1O	23 µM (active)
